Here are results for 39 compounds from the antibiotic and cytotoxicity screens of Wong et al. (2023).

Out of some 39,000 compounds screened, about 1,500 (3.8%) were called active. The sample as a whole holds a higher share of actives than the screen did.

The subject of this assay is HSkMC (human skeletal muscle cells). Briefly: cytotoxicity call (relative viability < 0.9). Conditions: 10 µM.
As to `C[C@@H]1CN([C@@H](C)CO)C(=O)c2cccc(NC(=O)c3ccc(-c4nccs4)cc3)c2O[C@@H]1CN(C)Cc1ccc(C(F)(F)F)cc1`, the cytotoxicity call was “inactive”. The value for `C[C@@H]1CN([C@H](C)CO)C(=O)c2cc(C#Cc3cccc(F)c3)cnc2O[C@H]1CN(C)CC1CCOCC1` was “inactive”. Turning to `O=C(CCCCCCC(=O)Nc1ccc([C@H]2O[C@@H](CSc3ccncc3)C[C@H](c3ccccc3)O2)cc1)NO`, the cytotoxicity call was “inactive”. `COC(=O)c1c(CC[C@@H](CO)NC(=O)N[C@H](Cn2cc(-c3ccccc3C)nn2)C(C)C)oc(C(C)=O)c1C(=O)OC`: the cytotoxicity call was “inactive”. The value for `C[C@@H]1CCCCO[C@@H](CN(C)Cc2ccc(Cl)c(Cl)c2)[C@@H](C)CN([C@@H](C)CO)C(=O)c2cc(NS(=O)(=O)c3ccccc3)ccc2O1` was “active”. Consider `C[C@@H]1CN([C@@H](C)CO)S(=O)(=O)c2ccc(C#CC3(O)CCCC3)cc2O[C@@H]1CN(C)C(=O)Cc1cccnc1`, for which the cytotoxicity call was “inactive”. The value for `C[C@@H]1CCCCO[C@@H](CN(C)Cc2ccc(C(F)(F)F)cc2)[C@H](C)CN([C@H](C)CO)C(=O)c2cc(NS(=O)(=O)c3ccc(Cl)cc3)ccc2O1` was “active”. The value for `C[C@@H]1CN([C@H](C)CO)S(=O)(=O)c2ccc(C#CC(C)(C)O)cc2O[C@H]1CN(C)C(=O)C1CCCCC1` was “inactive”; that for `C[C@@H]1CN([C@@H](C)CO)C(=O)c2cccc(NC(=O)c3cnccn3)c2O[C@H]1CN(C)S(=O)(=O)c1ccc(Cl)cc1` was “inactive”. The value for `C[C@H]1CN([C@@H](C)CO)C(=O)Cc2cc(NC(=O)CCCN(C)C)ccc2O[C@@H]1CN(C)C(=O)Nc1ccc2c(c1)OCO2` was “inactive”.

In the case of `C[C@H]1CN([C@@H](C)CO)C(=O)c2cccc(NS(=O)(=O)c3ccc(F)cc3)c2O[C@@H]1CN(C)S(=O)(=O)c1cn(C)cn1`, the cytotoxicity call is “inactive”. Turning to `Cc1ccc(S(=O)(=O)Nc2ccc3c(c2)CC(=O)N([C@H](C)CO)C[C@H](C)[C@H](CN(C)C(=O)Nc2cccc4ccccc24)O3)cc1`, the cytotoxicity call was “inactive”. As to `C[C@@H]1CN([C@@H](C)CO)C(=O)c2cc(NS(C)(=O)=O)ccc2O[C@@H]1CN(C)C(=O)Nc1ccc(C(F)(F)F)cc1`, the cytotoxicity call is “inactive”. The value for `Cc1noc(C)c1S(=O)(=O)Nc1ccc2c(c1)C(=O)N([C@@H](C)CO)C[C@@H](C)[C@H](CN(C)C(=O)NC(C)C)O2` was “inactive”; that for `C[C@H](O)C#Cc1cnc2c(c1)C(=O)N([C@H](C)CO)C[C@@H](C)[C@@H](CN(C)C(=O)CN1CCOCC1)O2` was “inactive”; that for `Nc1ccc(S(N)(=O)=O)cn1` was “inactive”. Turning to `COc1cccc(CNC(=O)c2cc3c(c(-c4cccc(-c5cccc(C#N)c5)c4)n2)[C@@H](CCO)N([S@](=O)C(C)(C)C)C3)c1`, the cytotoxicity call is “inactive”. The value for `COc1ccc(CN(C)C[C@@H]2OCCCC[C@H](C)Oc3ccc(NC(=O)Nc4ccc(C(F)(F)F)cc4)cc3C(=O)N([C@@H](C)CO)C[C@H]2C)cc1` was “active”; that for `CN(C)CCN1C[C@H]2OCCN(Cc3cnn(C)c3)[C@H]2C1` was “inactive”. For the compound `C[C@@H]1CN([C@H](C)CO)C(=O)c2cc(NC(=O)Nc3ccc4c(c3)OCO4)ccc2O[C@@H](C)CCCCO[C@@H]1CN(C)Cc1ccc(Cl)c(Cl)c1`, the cytotoxicity call was “inactive”.

In the case of `O=C(C[C@H]1C[C@H]2c3cc(NS(=O)(=O)c4ccc(F)cc4)ccc3O[C@H]2[C@@H](CO)O1)N1CCCCC1`, the cytotoxicity call was “inactive”. The value for `COc1cc2nccc(Oc3ccc(NC(=O)c4cn(C(C)C)c(=O)n(-c5ccc(F)cc5)c4=O)cc3F)c2cc1OC` was “active”. On to `C[C@@H]1CCCCO[C@@H](CN(C)Cc2ccc(C(F)(F)F)cc2)[C@H](C)CN([C@@H](C)CO)C(=O)c2cc(NC(=O)CCC(F)(F)F)ccc2O1`, for which the cytotoxicity call was “inactive”. `C[C@H](CO)N1C[C@H](C)[C@H](CN(C)S(=O)(=O)c2ccccc2F)Oc2cc(C#Cc3ccccc3)ccc2S1(=O)=O`: the cytotoxicity call was “inactive”. The value for `C[C@@H]1CN([C@H](C)CO)C(=O)Cc2cc(NS(=O)(=O)c3ccc(Cl)cc3)ccc2O[C@H]1CN(C)Cc1ccc(-c2ccccc2)cc1` was “active”. In the case of `Cc1noc(C)c1S(=O)(=O)Nc1ccc2c(c1)C(=O)N([C@H](C)CO)C[C@@H](C)[C@@H](CN(C)Cc1ccc(Oc3ccccc3)cc1)O2`, the cytotoxicity call is “inactive”.

As to `CCN(CC)CCNC(=O)COc1ccc(OC)cc1.Cl`, the cytotoxicity call is “inactive”. The value for `COc1ccc2c3c(n(c2c1)C)[C@H](CO)N(C[C@]13CCN(CC1)C(=O)CN1CCOCC1)C(=O)Nc1ccc(cc1)F` was “inactive”; that for `COc1ccccc1NC(=O)N(C)C[C@@H]1OCc2ccccc2-c2c(n(C)c3ccccc23)C(=O)N([C@@H](C)CO)C[C@H]1C` was “inactive”. The value for `NC(=O)c1ccco1` was “inactive”; that for `COCC#Cc1cnc2c(c1)C(=O)N([C@@H](C)CO)C[C@H](C)[C@@H](CN(C)C(=O)CN1CCOCC1)O2` was “inactive”; that for `O=C(O)Cn1c(=O)n(CC(=O)O)c2ccccc21` was “inactive”. The value for `Cn1c(-c2ccccc2)c[nH]c1=S` was “inactive”. `C[C@@H]1CN([C@H](C)CO)C(=O)c2cccc(NC(=O)Nc3ccc(C(F)(F)F)cc3)c2O[C@H]1CN(C)Cc1ccc(C(F)(F)F)cc1`: the cytotoxicity call was “inactive”. The value for `CC(NCCc1ccc(O)cc1)C(O)c1ccc(O)cc1.Cl` (stereo not given) was “inactive”; that for `C[C@@H]1CN([C@@H](C)CO)C(=O)c2cccc(NC(=O)Nc3ccccc3)c2O[C@H]1CN(C)Cc1ccc(Oc2ccccc2)cc1` was “inactive”; that for `C[C@@H]1CN([C@H](C)CO)C(=O)Cc2cc(NC(=O)Nc3ccc(C(F)(F)F)cc3)ccc2O[C@@H]1CN(C)C(=O)Nc1ccc(C(F)(F)F)cc1` was “active”.

Take `Cc1ccc(S(=O)(=O)N(C)C[C@H]2Oc3ccc(NS(=O)(=O)c4c(C)noc4C)cc3CC(=O)N([C@H](C)CO)C[C@@H]2C)cc1`: the cytotoxicity call is “inactive”. The value for `COCCC(=O)NS(=O)(=O)c1ccccc1` was “inactive”.
